# Results as given in PubChem BioAssay (EPA / NIEHS).
# Results filed as inconclusive are left out. Calls of active or inactive are those of the source. How the source made its calls, unless noted: active means hit-call score of the fitted dose curve at least 0.9, where 1 is the maximum; inconclusive means response in the unintended direction; inactive means score below 0.9.
# What was measured:
# [1] = biological target: Thyroid hormone receptor alpha (Rattus norvegicus) + Thyroid hormone receptor beta (Rattus norvegicus) (UniProt P18113+P63059); assay: TOX21_TR_LUC_GH3_Agonist_Followup: Tox21 GH3 Thyroid Hormone Receptor Agonism Luciferase Follow-Up Assay (AID 2283939)
# Sequence of Thyroid hormone receptor alpha (Rattus norvegicus) + Thyroid hormone receptor beta (Rattus norvegicus) (P63059 whole entry, looked up): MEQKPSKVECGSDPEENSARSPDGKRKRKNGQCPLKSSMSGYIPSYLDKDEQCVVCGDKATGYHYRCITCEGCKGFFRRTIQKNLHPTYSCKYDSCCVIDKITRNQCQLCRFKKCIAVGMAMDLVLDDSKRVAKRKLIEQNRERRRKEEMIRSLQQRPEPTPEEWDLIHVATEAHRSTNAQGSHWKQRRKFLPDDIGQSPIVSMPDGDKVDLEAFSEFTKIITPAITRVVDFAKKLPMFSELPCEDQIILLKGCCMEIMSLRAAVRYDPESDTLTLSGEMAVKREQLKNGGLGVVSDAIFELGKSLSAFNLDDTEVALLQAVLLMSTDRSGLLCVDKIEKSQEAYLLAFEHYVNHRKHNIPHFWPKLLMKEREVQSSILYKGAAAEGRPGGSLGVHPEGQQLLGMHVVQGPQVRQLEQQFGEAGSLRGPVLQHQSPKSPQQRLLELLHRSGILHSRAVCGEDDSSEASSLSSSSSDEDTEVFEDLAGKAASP
# Sequence of Thyroid hormone receptor alpha (Rattus norvegicus) + Thyroid hormone receptor beta (Rattus norvegicus) (P18113 whole entry, looked up): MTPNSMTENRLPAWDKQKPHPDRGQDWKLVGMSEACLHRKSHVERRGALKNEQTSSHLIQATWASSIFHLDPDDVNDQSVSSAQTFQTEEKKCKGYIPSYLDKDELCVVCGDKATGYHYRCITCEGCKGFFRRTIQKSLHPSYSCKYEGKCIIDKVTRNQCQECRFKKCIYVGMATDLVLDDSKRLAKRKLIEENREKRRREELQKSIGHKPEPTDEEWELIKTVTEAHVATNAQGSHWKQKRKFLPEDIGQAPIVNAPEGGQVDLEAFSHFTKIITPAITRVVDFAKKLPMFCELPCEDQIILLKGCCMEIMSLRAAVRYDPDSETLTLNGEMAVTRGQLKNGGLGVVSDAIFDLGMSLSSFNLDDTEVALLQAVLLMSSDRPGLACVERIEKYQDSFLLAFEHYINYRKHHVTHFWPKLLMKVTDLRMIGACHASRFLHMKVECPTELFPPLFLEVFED
# Outline: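 Rat GH3 cells (1,500/well) in serum-free assay medium, treated with 15-point series, 92 uM to 5 nM final, for 24 h at 37C. Luciferase via ONE-Glo luminescence; gain of signal fitted against DMSO, T3 positive control.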
# THRA (gene 7067) = THRA (gene 7067) (UniProt P10827); assay: TOX21_TRA_COA_Agonist_Followup_ratio: Tox21 Thyroid Hormone Receptor alpha Agonism through Coactivator Recruitment Follow-Up Assay, Ratio (AID 2283948; active means hit-call score of the fitted dose curve at least 0.9, where 1 is the maximum; inactive means score below 0.9)
# Sequence of THRA (gene 7067) (P10827 whole entry, looked up, the tested form may be a part): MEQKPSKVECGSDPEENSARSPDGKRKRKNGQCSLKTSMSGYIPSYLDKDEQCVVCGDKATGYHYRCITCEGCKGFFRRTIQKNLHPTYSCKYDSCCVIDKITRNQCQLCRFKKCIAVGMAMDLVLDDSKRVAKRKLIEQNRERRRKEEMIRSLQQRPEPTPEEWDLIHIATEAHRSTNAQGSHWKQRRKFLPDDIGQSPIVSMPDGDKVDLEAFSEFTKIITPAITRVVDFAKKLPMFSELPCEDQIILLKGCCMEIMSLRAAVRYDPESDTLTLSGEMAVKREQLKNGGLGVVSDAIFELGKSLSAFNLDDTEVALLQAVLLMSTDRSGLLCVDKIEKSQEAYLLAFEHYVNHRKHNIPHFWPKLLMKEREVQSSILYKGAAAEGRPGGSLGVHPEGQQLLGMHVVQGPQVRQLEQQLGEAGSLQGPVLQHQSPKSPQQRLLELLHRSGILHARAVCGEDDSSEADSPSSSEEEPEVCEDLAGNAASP
# Outline: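 Cell-free TR-FRET: GST-tagged TRα LBD (2.5 nM) with 0.10% BSA and compound, then fluorescein-SRC-2 peptide (200 nM) and Tb-anti-GST antibody (2 nM). Readout 520:495 nm ratio (ex 340 nm), normalized to DMSO (0%) and T3 (100%).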
# THRB (gene 7068) [2] = biological target: THRB (gene 7068) (UniProt P10828); assay: TOX21_TRB_BLA_Agonist_Followup_ratio: Tox21 Thyroid Hormone Receptor beta Agonism Beta-lactamase (BLA) Follow-Up Assay, Ratio (AID 2283954)
# Sequence of THRB (gene 7068) (P10828 whole entry, looked up, the tested form may be a part): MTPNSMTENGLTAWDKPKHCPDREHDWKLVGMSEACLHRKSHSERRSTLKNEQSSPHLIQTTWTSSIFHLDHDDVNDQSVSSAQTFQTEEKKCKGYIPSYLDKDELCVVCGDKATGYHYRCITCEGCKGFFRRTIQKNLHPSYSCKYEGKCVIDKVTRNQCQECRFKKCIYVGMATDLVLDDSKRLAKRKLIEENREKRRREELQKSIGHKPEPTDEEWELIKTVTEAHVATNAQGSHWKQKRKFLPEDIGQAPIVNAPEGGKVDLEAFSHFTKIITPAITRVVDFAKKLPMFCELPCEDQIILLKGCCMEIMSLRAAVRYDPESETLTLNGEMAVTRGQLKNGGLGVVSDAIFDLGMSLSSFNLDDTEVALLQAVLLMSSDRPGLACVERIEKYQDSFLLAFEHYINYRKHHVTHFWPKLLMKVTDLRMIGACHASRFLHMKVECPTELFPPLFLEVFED
# Outline: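 Human TRβ LBD–GAL4 DBD fusion in GeneBLAzer UAS-bla HEK293T cells; 11 concentrations in triplicate, 18 h at 37°C/5% CO2, T3 as agonist control. CCF4-AM substrate 2 h at room temperature; 460:530 nm ratio fitted for gain of signal versus DMSO.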
# [3] = TOX21_TRB_BLA_Agonist_Followup_viability: Viability Assessment in the Tox21 Thyroid Hormone Receptor beta Agonism Beta-lactamase (BLA) Follow-Up Assay (AID 2283956)
# Outline: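 TRb-bla HEK293T cells (GAL4-DBD/human TRb LBD) in 2% charcoal-stripped FBS medium were exposed 18 h at 37C to 11 concentrations in triplicate. CellTiter-Glo ATP luminescence was read after 30 min at room temperature, with bidirectional fitting against DMSO.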
# THRB (gene 7068) [4] = biological target: THRB (gene 7068) (UniProt P10828); assay: TOX21_TRB_COA_Agonist_Followup_ratio: Tox21 Thyroid Hormone Receptor beta Agonism through Coactivator Recruitment Follow-Up Assay, Ratio (AID 2283963; active means hit-call score of the fitted dose curve at least 0.9, where 1 is the maximum; inactive means score below 0.9)
# Outline: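 Cell-free TR-FRET coactivator recruitment: GST-tagged TRβ LBD (5.0 nM) with 0.10% BSA incubated with compound, then fluorescein-SRC-2 peptide (200 nM) and Tb-anti-GST antibody (2 nM) added. 520:495 nm ratio normalized to DMSO (0%) and T3 (100%).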
# [5] = biological target: Retinoic acid receptor RXR-alpha (Homo sapiens) (UniProt P19793); assay: TOX21_TR_RXR_BLA_Agonist_Followup_ratio: Tox21 Thyroid Hormone Receptor beta Retinoid X Receptor alpha (RXRa) Agonism Beta-lactamase (BLA) Follow-Up Assay, Ratio (AID 2283968)
# Sequence of Retinoic acid receptor RXR-alpha (Homo sapiens) (P19793 whole entry, looked up, the tested form may be a part): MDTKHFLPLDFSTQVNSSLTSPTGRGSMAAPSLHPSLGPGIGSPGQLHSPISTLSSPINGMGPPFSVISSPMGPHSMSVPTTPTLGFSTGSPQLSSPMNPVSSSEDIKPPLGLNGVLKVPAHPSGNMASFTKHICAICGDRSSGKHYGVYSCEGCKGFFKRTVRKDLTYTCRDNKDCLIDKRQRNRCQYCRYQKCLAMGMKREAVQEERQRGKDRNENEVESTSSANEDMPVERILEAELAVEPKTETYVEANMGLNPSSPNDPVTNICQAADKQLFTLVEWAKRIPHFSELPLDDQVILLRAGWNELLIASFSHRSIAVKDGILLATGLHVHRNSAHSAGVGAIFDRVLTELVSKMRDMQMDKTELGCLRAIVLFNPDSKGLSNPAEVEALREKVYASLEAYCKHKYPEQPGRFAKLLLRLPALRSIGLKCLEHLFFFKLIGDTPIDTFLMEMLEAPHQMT
# Outline: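 This follow-up tests whether responses seen in the TR GH3 luciferase agonist screen are specific, using a GAL4-driven beta-lactamase reporter for RXRa in HEK293T cells. Compound exposure lasts 16 h; signal is the cleaved/uncleaved substrate ratio.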
# [6] = TOX21_TR_RXR_BLA_Agonist_Followup_viability: Viability Assessment in the Tox21 Thyroid Hormone Receptor beta Retinoid X Receptor alpha (RXRa) Agonism Beta-lactamase (BLA) Follow-Up Assay (AID 2283970)
# Outline: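 In qHTS format, RXRa-bla HEK293T cells (2,500/well) received compound for 16h. ATP content was then measured with CellTiter-Glo, and responses were fitted bidirectionally relative to DMSO controls.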
# [7] = biological target: Nucleoli Translocation, AR (gene 367) (UniProt P10275); assay: UPITT_HCI_U2OS_AR_TIF2_Nucleoli_Antagonist: University of Pittsburgh U2OS Androgen Receptor-Transcriptional Intermediary Factor 2 (AR-TIF2) Antagonism High Content Imaging Assay for Nucleoli Translocation (AID 2283997)
# Sequence of Nucleoli Translocation, AR (gene 367) (P10275 whole entry, looked up): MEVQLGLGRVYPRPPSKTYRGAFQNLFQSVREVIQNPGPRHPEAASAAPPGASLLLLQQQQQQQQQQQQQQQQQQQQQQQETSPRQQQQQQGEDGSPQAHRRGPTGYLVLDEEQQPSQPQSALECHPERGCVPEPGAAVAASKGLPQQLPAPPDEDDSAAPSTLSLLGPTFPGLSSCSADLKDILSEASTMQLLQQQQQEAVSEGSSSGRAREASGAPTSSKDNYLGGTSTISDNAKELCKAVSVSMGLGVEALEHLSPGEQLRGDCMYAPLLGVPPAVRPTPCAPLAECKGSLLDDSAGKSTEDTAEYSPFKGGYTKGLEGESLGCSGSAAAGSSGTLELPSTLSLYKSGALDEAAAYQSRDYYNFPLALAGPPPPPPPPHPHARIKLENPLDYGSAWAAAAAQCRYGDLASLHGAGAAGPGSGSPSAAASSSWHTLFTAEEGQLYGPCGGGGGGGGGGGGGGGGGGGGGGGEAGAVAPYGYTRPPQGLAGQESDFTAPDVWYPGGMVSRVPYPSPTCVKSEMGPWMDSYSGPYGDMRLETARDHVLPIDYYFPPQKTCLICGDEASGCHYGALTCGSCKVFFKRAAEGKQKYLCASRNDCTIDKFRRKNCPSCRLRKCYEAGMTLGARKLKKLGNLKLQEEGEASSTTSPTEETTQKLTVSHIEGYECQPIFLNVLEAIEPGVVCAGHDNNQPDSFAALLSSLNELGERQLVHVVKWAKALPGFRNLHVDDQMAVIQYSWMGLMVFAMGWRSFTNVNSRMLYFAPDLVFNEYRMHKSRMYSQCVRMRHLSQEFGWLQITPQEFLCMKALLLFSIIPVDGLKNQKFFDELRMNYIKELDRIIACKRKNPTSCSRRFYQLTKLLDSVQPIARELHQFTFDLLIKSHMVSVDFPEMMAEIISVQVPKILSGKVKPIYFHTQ
# Outline: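 U2OS cells expressing RFP-tagged human AR and GFP-tagged TIF2 were imaged by high-content fluorescence microscopy for red AR signal in the nucleolar region. Compounds were screened at 20 uM final (0.2% DMSO), with activity fitted relative to DHT as baseline.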
# DIO1 (gene 1733) = assay: CCTE_GLTED_hDIO1: CCTE's human Deiodinase 1 (DIO1) Inhibition Assay, Great Lakes Toxicology and Ecology Division (GLTED) Lab (AID 2283987);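 further: isolated human DIO1 enzyme in a cell-free setup rather than cells; enzyme activity read as free iodide liberated from substrate via Sandell-Kolthoff colorimetry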
# Outline: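 Cell-free human DIO1 enzyme incubated 3 h with test chemical; iodide freed from substrate then measured by Sandell-Kolthoff absorbance. Run in triplicate; loss of signal relative to DMSO taken as inhibition.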
# [8] = biological target: Nucleoli Translocation, AR (gene 367) (UniProt P10275); assay: UPITT_HCI_U2OS_AR_TIF2_Nucleoli_Agonist: University of Pittsburgh U2OS Androgen Receptor-Transcriptional Intermediary Factor 2 (AR-TIF2) Agonism High Content Imaging Assay for Nucleoli Translocation (AID 2283998)
# Outline: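 U2OS cells expressing RFP-tagged human AR and GFP-tagged TIF2; red fluorescence in nucleoli quantified by high-content imaging. Primary screen at 20 uM final (0.2% DMSO); concentration-response 0.195–50 uM (0.5% DMSO), fitted upward versus DMSO.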
# PGR (gene 5241) = PGR (gene 5241) (UniProt P06401); assay: TOX21_PR_LUC_Followup_Antagonist: Tox21 HEK293 Progesterone Receptor (PR) Antagonism Luciferase Follow-Up Assay (AID 2283938);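 further: curve fitted upward as signal gain over DMSO baseline despite antagonist label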
# Sequence of PGR (gene 5241) (P06401 whole entry, looked up): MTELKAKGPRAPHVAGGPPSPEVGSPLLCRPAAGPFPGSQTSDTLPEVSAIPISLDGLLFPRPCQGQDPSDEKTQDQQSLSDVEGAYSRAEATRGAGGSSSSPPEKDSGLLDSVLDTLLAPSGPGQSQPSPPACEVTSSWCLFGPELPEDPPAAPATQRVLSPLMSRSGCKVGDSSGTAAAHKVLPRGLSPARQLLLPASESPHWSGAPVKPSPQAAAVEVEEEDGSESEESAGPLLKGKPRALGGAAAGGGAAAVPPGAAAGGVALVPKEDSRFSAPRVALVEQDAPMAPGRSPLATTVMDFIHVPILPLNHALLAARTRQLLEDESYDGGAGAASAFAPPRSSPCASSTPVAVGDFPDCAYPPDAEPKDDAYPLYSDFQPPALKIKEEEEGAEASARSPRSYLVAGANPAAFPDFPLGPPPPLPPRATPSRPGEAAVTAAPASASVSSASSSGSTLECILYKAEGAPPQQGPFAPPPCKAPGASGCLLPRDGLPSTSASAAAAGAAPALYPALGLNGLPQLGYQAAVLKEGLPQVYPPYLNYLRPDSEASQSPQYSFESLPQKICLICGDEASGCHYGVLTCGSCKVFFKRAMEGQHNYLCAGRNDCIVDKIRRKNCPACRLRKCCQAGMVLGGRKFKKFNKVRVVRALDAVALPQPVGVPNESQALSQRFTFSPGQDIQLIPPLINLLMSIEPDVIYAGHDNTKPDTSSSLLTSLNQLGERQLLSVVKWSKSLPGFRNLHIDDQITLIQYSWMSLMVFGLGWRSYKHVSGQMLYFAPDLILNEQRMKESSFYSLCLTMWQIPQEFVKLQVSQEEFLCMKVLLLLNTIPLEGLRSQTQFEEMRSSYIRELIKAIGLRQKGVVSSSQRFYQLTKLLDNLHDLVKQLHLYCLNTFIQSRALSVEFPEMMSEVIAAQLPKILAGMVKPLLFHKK
# Outline: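 HEK293-PR-A-luc cells, 3,000/well, preincubated 5 h at 37C before compound addition in DMSO; 16 h compound exposure at 37C. ONE-Glo luciferase luminescence read after 30 min at room temperature, fitted relative to DMSO baseline.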
# [9] = TOX21_PR_LUC_Followup_Agonist_viability: Viability Assessment in the Tox21 HEK293 Progesterone Receptor (PR) Agonism Luciferase Follow-Up Assay (AID 2283941);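 further: loss of signal means cytotoxicity so actives lower viability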
# Outline: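 Luminescent ATP quantitation (CellTiter-Glo) serves as the read-out; a drop flags cytotoxic compounds. Cells are HEK293-PR-A-luc grown in 10% charcoal-stripped FBS, plated 3,000/well, and exposed to compound for 16 h.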
# [10] = TOX21_PR_LUC_Followup_Antagonist_viability: Viability Assessment in the Tox21 HEK293 Progesterone Receptor (PR) Antagonism Luciferase Follow-Up Assay (AID 2283940)
# Outline: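 Cellular ATP, measured with luciferase-coupled CellTiter-Glo, served as the viability endpoint after HEK293-PR-A-luc cells were exposed to test compounds for 16 h at 37C.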
smiles,measurement,setting,value
O=C(O)C(Cl)Cl,outcome,[1],inactive
same,outcome,THRA (gene 7067),inactive
same,outcome,THRB (gene 7068) [2],inactive
same,outcome,[3],inactive
same,outcome,THRB (gene 7068) [4],inactive
same,outcome,[5],inactive
same,outcome,[6],inactive
c1cc2c3c(cccc3c1)CC2,outcome,[7],inactive
COC(=O)C(F)(F)C(F)(F)OC(F)(C(F)(F)F)C(F)(F)OC(F)=C(F)F (configuration not stated),AC50,DIO1 (gene 1733),0.494 µM (active)
[N-]=[N+]=[N-],outcome,[7],inactive
same,outcome,[8],inactive
ClC1=C(Cl)C2(Cl)C3C(Cl)C(Cl)CC3C1(Cl)C2(Cl)Cl (configuration not stated),AC50,[7],11.5 µM (active)
same,outcome,[8],inactive
CCOP(=S)(Oc1ccc([N+](=O)[O-])cc1)c1ccccc1 (configuration not stated),AC50,PGR (gene 5241),7.8 µM (active)
same,outcome,[9],inactive
CCOP(=S)(OCC)SCSc1ccc(Cl)cc1,AC50,PGR (gene 5241),20.4 µM (active)
CCN(CC)c1ccccc1,outcome,[7],inactive
same,outcome,[8],inactive
O=S1(=O)OCC2C(CO1)C1(Cl)C(Cl)=C(Cl)C2(Cl)C1(Cl)Cl (configuration not stated),AC50,PGR (gene 5241),27.1 µM (active)
same,outcome,[10],inactive
same,outcome,[9],inactive
C=CC(=O)OCC(F)(F)C(F)F,AC50,DIO1 (gene 1733),19.8 µM (active)
CCCCN(CC)C(=O)SCCC,outcome,[7],inactive
same,outcome,[8],inactive
CCNc1nc(Cl)nc(NC(C)(C)C)n1,outcome,[7],inactive
same,outcome,[8],inactive
CC(Cc1ccc(OCC(=O)O)cc1)NCC(O)c1csc(C(F)(F)F)n1 (configuration not stated),outcome,[1],inactive
same,outcome,THRA (gene 7067),inactive
same,outcome,[3],inactive
same,outcome,THRB (gene 7068) [4],inactive
same,outcome,[5],inactive
same,outcome,[6],inactive
